Most compounds without a hit are left out; they make up all but 21% or so of the library.
Shiga inhibitor: A qHTS for Small Molecule Inhibitors of Shiga Toxin; inhibition, % at 38.7 µM; 9.2% of 290,000 active; Vero cells, Shiga toxin protein synthesis inhibition reporter; in the data active = inhibition mostly above about 28%, no sharp cut-off; inactive = mostly below about 43%
Pf growth 96h: Primary qHTS for delayed death inhibitors of the malarial parasite plastid, 96 hour incubation; P. falciparum luciferase reporter growth, 96 h; 6.9% of 320,000 active; Potency, µM (series often up to 28.7 µM), actives largely listed as inhibitors
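Readout is luminescence from an integrated firefly luciferase in P. falciparum. Red cells, 2% hematocrit and 0.05% parasitemia final, were cultured with compound through two parasite generations (96 hours) at 37 C, 5% CO2.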
SARS PLpro yeast: qHTS of Yeast-based Assay for SARS-CoV PLP; Potency, µM (top dose mostly 32.9 µM), most hits filed as activators; 0.19% of 330,000 active; S. cerevisiae expressing SARS-CoV PLpro, growth rescue; AID 485353, 2010; calls by dose curve; also: nearly all actives have a fitted effect of over 55% in size
Cycloheximide cs: Cycloheximide Counterscreen for Small Molecule Inhibitors of Shiga Toxin; cell reporter, cycloheximide protein synthesis inhibition counterscreen; max response, %; 12% of 300,000 active; in the data active = max response mostly above about 13%, no sharp cut-off; inactive = mostly below about 14%; also: read at 38.3 µM for the half of the compounds with a filed dose
Pf growth 48h: Primary qHTS for delayed death inhibitors of the malarial parasite plastid, 48 hour incubation; P. falciparum luciferase growth in erythrocytes, 48 h; Potency, µM (top dose mostly 28.7 µM), hits mostly inhibitors; 5.9% of 310,000 active
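First compound was added to culture medium, then infected red cells at 0.1% parasitemia and 2% hematocrit (final). After incubation at 37 C under 5% CO2, luciferase detection reagent was dispensed and light output recorded.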
NS1 inh: qHTS Assay for Inhibitors of Influenza NS1 Protein Function. Potency, µM (titrated, usually from 46.1 µM). 0.4% of 270,000 active. AID 2326, 2010; calls by dose curve; also: actives are rising curves; nearly all actives have a fitted effect of over 50% in size
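S. cerevisiae expressing influenza A NS1, grown in glucose, washed, then diluted 1:100 into pH 6.0 -URA galactose medium with 23 nl compound. Growth recovery read as OD600; NS1-free strain serves as control.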
Large screens that a line does not name were inactive. Unless noted, calls follow the shape of the dose curve; as a rule, active = well fitted inhibition curve with a large enough effect; inconclusive = small, poorly fitted or top-dose-only effect, or another doubt; inactive = no such curve, though single readings can be large or run the other way.

COC(=O)C1=C(CSc2nc3c(cc2C#N)CN(C)CC3)OC(N)=C(C#N)C1c1ccc(F)cc1 (stereo not given)	Pf growth 96h inconclusive, Pf growth 48h 9.3µM
COc1ccc(OC)c(Nc2nc(-c3sc(NC(=O)C(C)(C)C)nc3C)cs2)c1	Pf growth 96h 3.29µM, Pf growth 48h 9.28µM
CCN(Cc1nc(-c2cccc(Cl)c2)no1)CC1CCCO1 (stereo not given)	Pf growth 96h inconclusive, Cycloheximide cs 13
O=c1cc(CN2CCN(C/C=C/c3ccccc3)CC2)c2cc(O)ccc2o1	Pf growth 96h 2.9µM, Pf growth 48h 3.3µM
O=C(Nc1ccc2c(c1)OCCO2)c1ccc(NC(=O)C2CCCO2)cc1 (stereo not given)	Cycloheximide cs 23
CCOc1ccc(Nc2oc(-c3ccc(Cl)cc3)nc2C#N)cc1	Cycloheximide cs 9.8
O=C(COc1ccc(S(=O)(=O)NC2CCCCC2)cc1)NC1CCCCC1	Pf growth 96h inconclusive, Pf growth 48h 15µM
CCS(=O)(=O)Nc1cccc(-c2nc3cccnc3s2)c1C	Shiga inhibitor 73, Cycloheximide cs 30
O=C(NCc1ccco1)c1ccc(Cl)s1	Pf growth 96h inconclusive (no result: NS1 inh)
NC(N)=NS(=O)(=O)c1ccc(N/C=C/C(=O)c2ccc(Cl)c(Cl)c2)cc1	Pf growth 48h inconclusive
Cc1ccc(-n2ncc3c2CC(C)(C)CC3NC(=O)CCCN2CCCC2=O)cc1 (stereo not given)	Pf growth 96h inconclusive
Oc1ccc(/C=N/NC(=S)NCCN2CCOCC2)c(O)c1	none (no result: NS1 inh)
C=CCn1c(COc2ccccc2)nc2ccccc21	Shiga inhibitor 44, Cycloheximide cs 29
COc1ccc(C2C(C(=O)Nc3ccc4c(c3)OCCO4)c3ccccc3C(=O)N2C)cc1 (stereo not given)	Pf growth 96h inconclusive, Pf growth 48h 5.2µM
O=C(CSc1nnnn1-c1ccccc1)N1N=CCC1c1ccccc1 (stereo not given)	none
Cc1ccc(-c2cc(C(=O)NCCCn3ccnc3)no2)cc1	Shiga inhibitor 50, Cycloheximide cs 26
O=C(CN1CCN(S(=O)(=O)c2ccccc2)CC1)Nc1ccccc1C(=O)c1ccccc1	Pf growth 96h 4.7µM, Pf growth 48h 13µM, NS1 inh inconclusive
COCCN1Cc2c(sc(C)c2C)N(C(=O)c2ccccc2)C1	Shiga inhibitor 71.7, Cycloheximide cs 26.4, Pf growth 48h inconclusive, NS1 inh inconclusive
O=c1cc(-c2ccco2)oc2ccc(Cl)cc12	none
COc1ccc(CCC(=O)Nc2sccc2C#N)cc1	Shiga inhibitor 131.3, Cycloheximide cs 50.5 (no result: NS1 inh)
COc1ccc(S(=O)(=O)Nc2cccc(S(=O)(=O)NC3=NCCC3)c2)cc1[N+](=O)[O-]	none (no result: Shiga inhibitor, Cycloheximide cs, NS1 inh)
CCOC(=O)c1c(NC(=O)CSc2nncs2)sc(C)c1-c1ccccc1	Pf growth 96h inconclusive
O=C(NCc1ccco1)c1ccc2ccccc2n1	Pf growth 96h 10µM
Cc1nc(Nc2ccccc2)sc1C(=O)c1ccccc1	Shiga inhibitor 58, Pf growth 96h inconclusive, Cycloheximide cs 47
CC(C)OC(=O)C1C(=O)CC(C)(O)C(C(=O)OC(C)C)C1c1cccc(O)c1 (stereo not given)	Pf growth 96h 4.1µM
Cc1ccc(NCC(=O)Nc2c(C)n(C)n(-c3ccccc3)c2=O)cc1S(=O)(=O)N(C)C	none
CCOc1cc(CNn2cnnc2)cc(Br)c1OCC(=O)NC1CCCCC1	Pf growth 96h 9.3µM, Pf growth 48h inconclusive
O=C(NCc1ccco1)c1ccc(C(F)(F)F)cc1	none (no result: NS1 inh)
CC1CCC/C(=C\Nc2ccc3c(c2)OCO3)C1=O (stereo not given)	Shiga inhibitor 51.2, Cycloheximide cs 32.7 (no result: Pf growth 48h)
COc1ccccc1C1C=C(c2ccc(C)cc2)Nc2nnnn21 (stereo not given)	Pf growth 96h inconclusive
CCOC(=O)N1CCN(C(=O)c2cccc(S(=O)(=O)Nc3ccc(Br)cc3)c2)CC1	Pf growth 96h inconclusive, Pf growth 48h inconclusive (no result: Shiga inhibitor, Cycloheximide cs, NS1 inh)
CCOc1cc(CNCCCN2CCOCC2)cc(Cl)c1OCC(=O)NC(C)(C)C	Pf growth 48h inconclusive
CNC(=O)COC(=O)/C=C/c1cccc(F)c1	none (no result: NS1 inh)
CCC(C)Nc1ncnc2c1cnn2Cc1ccc(Cl)cc1 (stereo not given)	Pf growth 96h inconclusive (no result: Pf growth 48h)
O=C(NCCN1CCCCC1)Nc1cccc(F)c1	none
CCOC(=O)c1c(SCC(=O)Nc2nc(C)cs2)nc(=O)[nH]c1C	Pf growth 96h 4.65µM
COc1ccccc1NC(=O)CSc1nnnn1C1CCCCC1	none
N#CCSc1nc2ccccc2c(=O)n1CCCC(=O)NCc1ccco1	none (no result: NS1 inh)
